From publication PMC7819943, “Rice protein-binding microarrays: a tool to detect cis-acting elements near promoter regions in rice”
In all, about 39,000 sequences were measured (“fluorescence intensity (a.u.)”: median about 4,300, highest 2% from about 39,000 on). Only a selection was taken, and the highest values are over-represented in it overall.

Molecular target: T1, OsSMF1 (Oryza sativa, UniProt Q6ZLB0 1-436)
T1 sequence: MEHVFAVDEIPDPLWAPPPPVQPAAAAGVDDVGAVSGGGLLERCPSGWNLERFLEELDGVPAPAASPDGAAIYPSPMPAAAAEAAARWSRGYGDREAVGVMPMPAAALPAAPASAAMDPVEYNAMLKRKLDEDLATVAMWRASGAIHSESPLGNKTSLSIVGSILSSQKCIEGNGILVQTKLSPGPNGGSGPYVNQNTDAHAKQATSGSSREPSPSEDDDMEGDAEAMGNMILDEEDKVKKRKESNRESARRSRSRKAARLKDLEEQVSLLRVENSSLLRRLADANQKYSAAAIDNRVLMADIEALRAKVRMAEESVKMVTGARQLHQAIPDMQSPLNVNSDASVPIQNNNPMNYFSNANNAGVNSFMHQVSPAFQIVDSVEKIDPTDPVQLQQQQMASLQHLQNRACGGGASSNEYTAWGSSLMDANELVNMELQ
Test: protein-binding microarray (RPBM); PBS, 2% BSA, 51.3 ng/ul salmon testes DNA, 50 uM zinc acetate, 200 nM TF, 25 C, 1 h; high values mean tight binding
Details: protein: recombinant; tags: N-terminal polyhistidine and DsRed monomer fusion (pET32a); chain copies: 2; label: CyDye5-dUTP incorporated in the synthesized complementary strand; 3' TTTTT single-stranded linker to array surface; dsDNA, one strand shown
Method in brief: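 An Axon 4000B scanner gave the binding signal as per-feature fluorescence intensity in arbitrary units. This followed washing of a custom Agilent array that had been incubated for 1 h at 25 °C with 200 nM protein in PBS, 2% BSA, salmon testes DNA and 50 µM zinc acetate. The proteins were transcription factors fused at the N-terminus to polyhistidine and DsRed, expressed in E. coli BL21-CodonPlus and purified on Ni–NTA.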

Sequence	binding signal
TCAGTAGTTGCTTCTCGCAACGTCACAGGCTTTAGATGCACGGAGTCACCTAGTGCAG	44200 fluorescence intensity (a.u.)
CATGTCAGGACGCCACGTCATCATGCTCTCTCTTTCCCCTCGGAGTCACCTAGTGCAG	33600 fluorescence intensity (a.u.)
GGGGATGGGGATTCGATGTGTCTATGCGTGGGCCCTGGTTCGGAGTCACCTAGTGCAG	3860 fluorescence intensity (a.u.)
GCACCTTGAATGAATTATCTAGCAAAGCCAGCGTAGACGTCGGAGTCACCTAGTGCAG	30200 fluorescence intensity (a.u.)
CCGCCCCACGCGGCGCCACCACACCACCGCGCGCGTCGCTCGGAGTCACCTAGTGCAG	5900 fluorescence intensity (a.u.)
TGGAGGAGGAGGAGGGGAGACCACCGGAGGTAGGCGAATCCGGAGTCACCTAGTGCAG	3140 fluorescence intensity (a.u.)
CATGGTATTGTTTGATGCCAACTGAATTGATACAATGTGACGGAGTCACCTAGTGCAG	20500 fluorescence intensity (a.u.)
TCGGGTGAGCGAGTGAGTGGGCGAGGAGGCGCGGCGGCGGCGGAGTCACCTAGTGCAG	3800 fluorescence intensity (a.u.)
AGTATATCCTAAAGCGACACTTTACAGTCTCAAGGACATCCGGAGTCACCTAGTGCAG	11200 fluorescence intensity (a.u.)
TTGGAGGGGAAGCTATCGTGTATCCACTGCGGAGCACGGCCGGAGTCACCTAGTGCAG	3650 fluorescence intensity (a.u.)
TATGCGTGGGTCACTGGGCCCACACGTCATCCTCACGTGGCGGAGTCACCTAGTGCAG	49000 fluorescence intensity (a.u.)
TAGGATTCAGCTCCTTCCTATTAGGGGTTCACCCGCGAGTCGGAGTCACCTAGTGCAG	13800 fluorescence intensity (a.u.)
ATTGGATGCTGAATTGATGAGTACATACGTATACGTATACCGGAGTCACCTAGTGCAG	4160 fluorescence intensity (a.u.)
TTGACAATGTGGTGCTACAGTAAATATTTGATAATGATGGCGGAGTCACCTAGTGCAG	3330 fluorescence intensity (a.u.)
AGAAGCGCGCCGAGGAGGCCCGCTCGTTCAACCGCGCCGCCGGAGTCACCTAGTGCAG	65500 fluorescence intensity (a.u.)
GGGATGGCCAGATTGGAACTCAGCAGACTCGCTGATGACTCGGAGTCACCTAGTGCAG	3800 fluorescence intensity (a.u.)
TATTGATTGATTGGTTAGTACTACAGTACTGTAGGAGTGGCGGAGTCACCTAGTGCAG	29800 fluorescence intensity (a.u.)
AACCCTAAGACTAGAGGCGGGCTGGAGCGTGGAGGCGGGACGGAGTCACCTAGTGCAG	3240 fluorescence intensity (a.u.)
CATATGCCATCTAATCATCCTTGTCTGATGTCATTTATTCCGGAGTCACCTAGTGCAG	5870 fluorescence intensity (a.u.)
TGGCTATACTATTGAACTTGCTCTCGTGGGACCCACATACCGGAGTCACCTAGTGCAG	3680 fluorescence intensity (a.u.)
TTCTAATTACTATTTAAGCTTATCCTAATTAACTCACATGCGGAGTCACCTAGTGCAG	3230 fluorescence intensity (a.u.)

Sequence	binding signal
ATGTCGTAGCTTTTAATTATATACTACTATAAATTTGATTCGGAGTCACCTAGTGCAG	43700 fluorescence intensity (a.u.)
CCCAGCCCGGCGTCCCCTTCTCGGCTTCCTCCTCCACCATCGGAGTCACCTAGTGCAG	4100 fluorescence intensity (a.u.)
GGGCAGCGTGTACAAGCCGGACAACGTGTCGCCGCCGGAGCGGAGTCACCTAGTGCAG	3340 fluorescence intensity (a.u.)
AACAAGTGTGTTGGTGGTGGTGGAAGTTGTTACAGAATTGCGGAGTCACCTAGTGCAG	3470 fluorescence intensity (a.u.)
TGGATATTTTCTACCCCTGGACCCAGCTGTCAGATCCAACCGGAGTCACCTAGTGCAG	3250 fluorescence intensity (a.u.)
TTCCTCGCGCTCCCACGCCACGCAGCAGCCGCAGATCTCCCGGAGTCACCTAGTGCAG	3630 fluorescence intensity (a.u.)
GACATTTACATGTACTGATTGCTGATTGCCATTGATTCATCGGAGTCACCTAGTGCAG	22800 fluorescence intensity (a.u.)
ACTCCGGTCCAGGAAAATTATTCCTATAGTAATGTAATAACGGAGTCACCTAGTGCAG	42900 fluorescence intensity (a.u.)
GAAGAATCGGCCCAACGACCAAGAGGGAGTCAAAATAGACCGGAGTCACCTAGTGCAG	22600 fluorescence intensity (a.u.)
CCAGCATCTGACACATCCTTTCCTAGCTGATCGACTCCATCGGAGTCACCTAGTGCAG	3420 fluorescence intensity (a.u.)
TTTACTGTAGCACCACATTGTCAAATTATGACGTAATTAGCGGAGTCACCTAGTGCAG	5440 fluorescence intensity (a.u.)
CGGTCGACCCACCGTCTGCCACGTCAGCTTGCCGCCCACCCGGAGTCACCTAGTGCAG	22800 fluorescence intensity (a.u.)
ATGCAAAAGATATATAGGCTTGTTTTACTGAAGGTGGCTTCGGAGTCACCTAGTGCAG	39100 fluorescence intensity (a.u.)
AAATACATCCAAGAACACAATATATTCCAATATTTTGTCACGGAGTCACCTAGTGCAG	34500 fluorescence intensity (a.u.)
GACCATAAGTGTCCACGTATGCAAAACTCGACCTCCGTTTCGGAGTCACCTAGTGCAG	13800 fluorescence intensity (a.u.)
GAATCTACTGGGCATTTCGTCAAACAGCTCATCTGCGCCCCGGAGTCACCTAGTGCAG	3590 fluorescence intensity (a.u.)
CTCTCTCTCGGCTTCCACTCCCGTCTCCTCGTCTCCTCGCCGGAGTCACCTAGTGCAG	4090 fluorescence intensity (a.u.)
GCCGGTCGAACCGCCCGAACACCTACGGTCAGACCGCTGCCGGAGTCACCTAGTGCAG	3360 fluorescence intensity (a.u.)
CTAATTGAAATCACAAATGCTGAGTTGCTGACATGCACCACGGAGTCACCTAGTGCAG	4570 fluorescence intensity (a.u.)
AATTATCATAAAACAACATATTTAAACCATGGTAACATAACGGAGTCACCTAGTGCAG	6200 fluorescence intensity (a.u.)
CGTCGTCGCCGCCGCCGCCCTCTGCGTCGACGCTGCGGCACGGAGTCACCTAGTGCAG	3220 fluorescence intensity (a.u.)
